Assay results taken from PubChem BioAssay AID2360 (The Scripps Research Institute Molecular Screening Center, 2010).
Among all 1,900 compounds or so, about 85 (4%) were called active.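 How the source made its calls: active means mean PP5 inhibition over triplicate wells above about 9.5% taken from the earlier PP1 screen (limit read from the data); inactive means the rest.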 Many of the other results were omitted from the sample, so actives are more common in it than they were.

biological target: Serine/threonine-protein phosphatase 5 (Homo sapiens) (UniProt P53041); assay: PP5 phosphatase inhibition by PP1 hits, confirmation, counter-screen for PP1 inhibitor project, biochemical, fluorescence, triplicate (AID 2360); settings: purified PP5c, OMFP fluorescence; at 6.7 µM; active compounds read high
Sequence (P53041 whole entry, looked up): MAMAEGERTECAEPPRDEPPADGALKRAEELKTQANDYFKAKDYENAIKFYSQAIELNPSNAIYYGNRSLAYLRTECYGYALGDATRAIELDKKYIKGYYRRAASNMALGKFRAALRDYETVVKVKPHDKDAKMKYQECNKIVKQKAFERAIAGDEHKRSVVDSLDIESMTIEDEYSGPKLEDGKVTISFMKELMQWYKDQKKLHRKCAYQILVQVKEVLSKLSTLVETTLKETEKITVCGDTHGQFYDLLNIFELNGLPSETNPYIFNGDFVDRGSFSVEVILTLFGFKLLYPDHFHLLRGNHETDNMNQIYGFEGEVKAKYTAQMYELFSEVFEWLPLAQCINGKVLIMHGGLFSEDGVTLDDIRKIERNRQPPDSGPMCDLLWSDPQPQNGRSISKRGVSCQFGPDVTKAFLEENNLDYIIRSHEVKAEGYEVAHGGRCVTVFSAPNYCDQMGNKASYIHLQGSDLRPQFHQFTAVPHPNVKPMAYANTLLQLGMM

O=C(O)c1ccccc1NC(=O)C1C2CCC(O2)C1C(=O)O (stereo not drawn) was tested. Which inhibition did it give?
Its inhibition is 17.6% (active).

For CCOP(=O)(OCC)C(O)c1ccc(OC)cc1OC (stereo not drawn), which inhibition is on record?
Its inhibition is -3.76% (inactive).

Which inhibition does the source give for O=c1[nH]c(CN2CC=C(c3ccccc3)CC2)nc2scc(-c3cccs3)c12 here?
Its inhibition is -3.01% (inactive).
